Screening data (PubChem)
12-LOX inh – inhibitors of human 12S-lipoxygenase ALOX12; P18054; 1.1% of 580,000 active; Potency, µM (titrated, usually from 108 µM), for inactives: at the highest dose activity change, negative = inhibition, hits mostly inhibitors; purified 12hLO, xylenol orange hydroperoxide absorbance; also: potency is read from the fitted curve at half-maximal effect; % is scaled to controls: 0 for no effect and ±100 for the full control effect
Target sequence (P18054 whole entry, looked up): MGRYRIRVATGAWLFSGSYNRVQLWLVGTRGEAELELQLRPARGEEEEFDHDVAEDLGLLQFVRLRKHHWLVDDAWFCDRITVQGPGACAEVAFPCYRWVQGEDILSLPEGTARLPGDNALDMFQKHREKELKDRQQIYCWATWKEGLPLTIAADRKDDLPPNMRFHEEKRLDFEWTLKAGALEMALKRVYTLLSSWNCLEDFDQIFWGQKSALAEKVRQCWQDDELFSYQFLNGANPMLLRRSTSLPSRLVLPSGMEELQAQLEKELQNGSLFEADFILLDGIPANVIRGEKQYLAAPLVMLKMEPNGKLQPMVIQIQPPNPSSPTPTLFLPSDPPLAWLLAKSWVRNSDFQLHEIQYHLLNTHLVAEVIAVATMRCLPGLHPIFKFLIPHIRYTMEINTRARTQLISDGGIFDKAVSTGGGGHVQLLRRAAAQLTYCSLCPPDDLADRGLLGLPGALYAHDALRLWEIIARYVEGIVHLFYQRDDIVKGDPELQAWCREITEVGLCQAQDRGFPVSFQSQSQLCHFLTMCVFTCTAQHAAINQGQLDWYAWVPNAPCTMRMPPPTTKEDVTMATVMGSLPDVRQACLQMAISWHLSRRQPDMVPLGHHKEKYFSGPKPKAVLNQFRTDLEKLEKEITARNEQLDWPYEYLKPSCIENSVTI
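Purified human 12hLO (150 nM final) in 25 mM Hepes, 0.01% Triton X-100, pH 7.0 was preincubated 15 min at room temperature with compound. Then 40 uM arachidonic acid was added, 30 min. Hydroperoxide was read by Fe-XO absorbance ratio 573/405 nm.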
ATXN2 expr inh – reduces ATXN2 reporter expression in HEK-293 cells; HEK-293 ATXN2-luciferase reporter, luminescence, 24 h; 0.72% of 360,000 active; Potency, µM (doses to about 57 µM), for inactives: top-dose activity change, negative = inhibition, usual class: inhibitors; AID 1745845; also: potency is read from the fitted curve at half-maximal effect; % is scaled to controls: 0 for no effect and ±100 for the full control effect; nearly all actives have a fitted effect of over 55% in size
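ATXN2-luciferase reporter cells (luciferase flanked by upstream and downstream ATXN2 gene portions) were treated 24 h at 37 °C with compounds at up to 57 uM. SteadyGlo luminescence gave expression; GF-AFC fluorescence gave viability.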
ATXN viability – reduces viability in counter-screen for ATXN expression inhibitors | Potency, µM (top dose mostly 56.7 µM), actives largely listed as cytotoxic | S2 cells (HEK-293 line with an ATXN2-luciferase reporter) viability, CellTiter-Fluor protease fluorescence, 24 h | 0.49% of 400,000 active | AID 651635; also: potency is read from the fitted curve at half-maximal effect; nearly all actives have a fitted effect of over 40% in size
HepG2 tox-1 – HepG2 cytotoxicity, counter-screen for TGF-b inhibitors | HepG2 CAGA-GFP viability, ATP luminescence, 18 h | Potency, µM (doses to about 46.1 µM), for the others: top-dose activity change, negative = cytotoxicity, hits mostly cytotoxic | 0.76% of 410,000 active | AID 588856; also: potency is read from the fitted curve at half-maximal effect
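HepG2 CAGA-GFP cells (1000/well, DMEM with 1% FBS) received compound, then TGF-beta at 500 pg/mL final, and were incubated 18 hours at 37 degrees C. Viability was read by CellTiter-Glo luminescence. Media-only wells were set as complete cell-killing and DMSO as no toxicity.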
TGFb SMAD3 inh – blocks TGF-b signaling. AID 588855. HepG2 CAGA-GFP TGF-b/SMAD3 reporter, GFP fluorescence, 18 h; TGF-beta stimulated, 500 pg/mL final. Potency, µM (top dose mostly 46.1 µM), for inactives: at the highest dose activity, negative = inhibition, hits mostly inhibitors. 1.2% of 410,000 active; also: potency is read from the fitted curve at half-maximal effect; % is scaled to controls: 0 for no effect and ±100 for the full control effect; nearly all actives have a fitted effect of over 65% in size
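TGF-beta reporter screen: HEPG2 CAGA-GFP, 1% FBS, 500 pg/mL TGF-beta final, 18 h; per-cell GFP summed per well; curves fitted and categorized by class.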
TGFb CAGA inh – confirmation of TGF-b signaling inhibitors in HepG2 reporter cells. shares compounds with TGFb SMAD3 inh. HepG2 CAGA-GFP TGF-b reporter, GFP fluorescence, 18 h; cells stimulated with TGF-beta, 500 pg/mL. Potency, µM (highest dose often 46.1 µM), inactives show at the highest dose activity, negative = inhibition, usual class: inhibitors. 63% of 1,600 active. AID 720534; also: potency is read from the fitted curve at half-maximal effect; % is scaled to controls: 0 for no effect and ±100 for the full control effect; nearly all actives have a fitted effect of over 65% in size
HepG2 tox-2 – toxic to HepG2 cells in TGF-b counterscreen; HepG2 CAGA-GFP viability, ATP luminescence, 18 h; cells stimulated with TGF-beta, 500 pg/mL; Potency, µM (series often up to 46.1 µM), for inactives: top-dose activity, negative = cytotoxicity, hits mostly inhibitors; 27% of 1,600 active; shares compounds with TGFb SMAD3 inh; also: potency is read from the fitted curve at half-maximal effect; % is scaled to controls: 0 for no effect and ±100 for the full control effect; nearly all actives have a fitted effect of over 70% in size
TGFb CCL64 inh – TGF-b inhibition, CCL64 orthogonal assay; CCL64 CAGA-GFP reporter, TGF-b stimulated, GFP fluorescence, 18 h; 41% of 1,600 active; Potency, µM (top dose mostly 46.1 µM), for the others: top-dose activity, negative = inhibition, hits mostly inhibitors; shares compounds with TGFb SMAD3 inh; AID 720536; also: potency is read from the fitted curve at half-maximal effect; nearly all actives have a fitted effect of over 65% in size
TGFb COP inh – TGF-b inhibition validated with COP promoter; shares compounds with TGFb SMAD3 inh; HepG2 COP-GFP TGF-b reporter, GFP fluorescence, 18 h; cells stimulated by added recombinant TGF-beta; Potency, µM (highest dose often 46.1 µM), for the others: top-dose activity, negative = inhibition, usual class: inhibitors; 3% of 1,600 active; also: potency is read from the fitted curve at half-maximal effect; nearly all actives have a fitted effect of over 70% in size
SKNSH spheroid – kills SK-N-SH neuroblastoma spheroids in orthogonal 3D test; shares compounds with ATXN2 expr inh; SK-N-SH 3D spheroid viability, PI/Hoechst imaging, 72 h; Potency, µM (titrated, usually from 30.7 µM), hits mostly inhibitors; 70% of 65 active; AID 1347135
SJ-GBM2 3D tox – lowers viability of SJ-GBM2 3D spheroids; shares compounds with ATXN2 expr inh; SJ-GBM2 3D spheroid viability, PI/Hoechst imaging, 72 h; Potency, µM (top dose mostly 30.7 µM), hits mostly inhibitors; 80% of 65 active
Daoy 3D tox – reduced viability of Daoy 3D spheroids, orthogonal test; Daoy 3D spheroid viability, PI/Hoechst imaging, 72 h; shares compounds with ATXN2 expr inh; Potency, µM (doses to about 30.7 µM), actives largely listed as inhibitors; 50% of 65 active
TC32 3D casp – activates caspase in TC32 3D spheroids. Potency, µM (top dose mostly 30.7 µM), actives largely listed as inhibitors. AID 1347138. 30% of 65 active. TC32 3D spheroids, caspase-3/7 fluorescence imaging, 24 h. shares compounds with ATXN2 expr inh
TC32 3D tox – reduced viability of TC32 3D spheroids, orthogonal test. shares compounds with ATXN2 expr inh. TC32 3D spheroid viability, PI/Hoechst imaging, 72 h. Potency, µM (titrated, usually from 30.7 µM), usual class: inhibitors. 60% of 65 active. AID 1347139
MG63 3D tox – MG-63 (6-TG R) 3D spheroid viability loss; shares compounds with ATXN2 expr inh; Potency, µM (top dose mostly 30.7 µM), hits mostly inhibitors; MG-63 (6-TG R) 3D spheroid viability, PI/Hoechst imaging, 72 h; 50% of 65 active; AID 1347140
RD spheroid – reduced viability of RD 3D spheroids, orthogonal test | shares compounds with ATXN2 expr inh | RD rhabdomyosarcoma 3D spheroid viability, PI/Hoechst imaging, 72 h | Potency, µM (titrated, usually from 30.7 µM), most hits filed as inhibitors | 50% of 65 active
Active calls of the source: *; i = inactive; ? = inconclusive; . = no result shown; ! = a repeat was not active; [ ] = dose if it differs, or a comment. Shown are actives, neighbours in structure and some others; about 2.7% of the full set was active somewhere. Calls follow the shape of the dose curve; as a rule, active = well fitted curve in the direction sought with a large enough effect; inconclusive = small, poorly fitted or top-dose-only effect, or another doubt; inactive = no such curve, though single readings can be large; an effect the other way counts as inactive or inconclusive.

SMILES | 12-LOX inh | ATXN2 expr inh | ATXN viability | HepG2 tox-1 | TGFb SMAD3 inh | TGFb CAGA inh | HepG2 tox-2 | TGFb CCL64 inh | TGFb COP inh | others
O=[N+]([O-])c1ccc(N2CCOCC2)c2c1no[n+]2[O-] | -1% | . | . | -101% | 3.2µM* | 18µM* | 13µM* | 5.2µM* | ?
O=C1N(Cc2ccccn2)C[C@H]2CN(Cc3cccnc3)CCN12 | 115%[176 µM] | . | . | . | . | . | . | . | .
Fc1ccc(C(OCCN2CCCC2)c2ccc(F)cc2)cc1 | ? | -14% | i | -4% | 9% | . | . | . | .
CCC(C)C1NC(=O)C2CCCN2C(=O)C(CC(C)C)OC(=O)CCNC(=O)C(C)N(C)C(=O)C(C(C)C)N(C)C1=O (stereo not drawn) | 11% | ? | ? | -37% | -13% | . | . | . | .
O=C1NC(=O)C(=Cc2cccs2)C(=O)N1 | -13% | 2% | i | 2% | 17% | . | . | . | .
Cc1ccc(S(=O)(=O)NC[C@H]2C[C@@H]3CCN2C[C@@H]3CN(C)CCc2ccccn2)cc1 | 28% | . | . | . | . | . | . | . | .
CC(C)NC(=O)C(C)Cl (stereo not drawn) | -29% | . | . | . | . | . | . | . | .
CN1Cc2ccccc2-n2ccnc2C12CCN(C(=O)Cc1cccs1)CC2 | 13% | . | . | . | . | . | . | . | .
CC(=O)Nc1ccc(CC(=O)N2CCN(Cc3ccccc3)CC2)cc1 | 13% | -2% | i | 9% | 1% | . | . | . | .
COC1CC(C)C(OC)c2cc(O)cc(c2O)NC(=O)C(C)=CC=CC(C)C(OC(N)=O)C(C)=CC(C)C1OC (stereo not drawn) | -26% | 3.8µM* | ? | 1% | 7.1µM* | 0.52µM* | 5.2µM* | 4.1µM* | 22%
C[C@H]1C[C@@H](C)C(=O)[C@@H]([C@H](O)CC2CC(=O)NC(=O)C2)C1 | 18% | 1.1µM* | i | -21% | 0.71µM* | 1µM* | ? | 0.33µM* | 25%
COC1CCC(OC2CC(C3(C)CCC4(CC(O)C(C)C(C(C)/C=C(\C)C(=O)C(C)CC(C)C(=O)O)O4)O3)OC3(OC(C4OC(O)(CO)C(C)CC4C)CC3C)C2C)OC1C (stereo not drawn) | 40% | ? | . | -5% | ? | . | . | . | .
CN=CNc1ccc(C)cc1C | 0%[176 µM] | . | . | . | . | . | . | . | .
C=C[C@H]1CN2CC[C@H]1C[C@@H]2CNS(=O)(=O)Cc1ccccc1 | 56%[176 µM] | . | . | . | . | . | . | . | .
CN(CCc1ccccn1)C[C@H]1CN2CC[C@H]1C[C@@H]2CNS(=O)(=O)c1ccccc1 | 5%[176 µM] | . | . | . | . | . | . | . | .
COC[C@H]1CCCN1C[C@H]1CN2CC[C@H]1C[C@@H]2CNC(=O)c1ccc(N(C)C)cc1 | 25%[176 µM] | . | . | . | . | . | . | . | .
O=[N+]([O-])c1ccc(N2CCOCC2)c2cccnc12 | ? | . | . | -1% | -14% | . | . | . | .
CCCC1CCC(NC(C)C)CC1 (stereo not drawn) | 26% | . | . | . | . | . | . | . | .
O=C(Nc1ccc(Cl)cc1)Nc1ccc(Cl)c(Cl)c1 | 0% | ? | ? | -21% | 3.2µM* | ? | 21µM* | 5.2µM* | 94%
COC[C@H]1C[C@@H](NC2CCOCC2)[C@H](O)[C@@H]1O | 31%[176 µM] | . | . | . | . | . | . | . | .
O=[N+]([O-])c1oc2ccc3ccccc3c2c1CCO | ? | ? | ? | 4% | 4.5µM* | 0.82µM* | 1.2µM* | ? | 7%
c1ccc2c(c1)CC1CNCc3cccc(c31)S2 (stereo not drawn) | -4% | -18% | i | -30% | 6% | . | . | . | .
Nc1nc(F)nc2c1ncn2[C@@H]1O[C@H](CO)[C@@H](O)[C@@H]1O | 5% | 1.7µM*! | i | -38% | 0.5µM* | 0.46µM* | 0.46µM* | -33% | 42% | SKNSH spheroid=0.46µM*;SJ-GBM2 3D tox=0.29µM*;Daoy 3D tox=0.36µM*;TC32 3D casp=3.6µM*;TC32 3D tox=2µM*;MG63 3D tox=0.2µM*;RD spheroid=1.4µM*
CC12CCC(O)CC1CCC1[C@@H]2CC(O)C2(C)C(C3=CC(=O)OC3)CCC12O (stereo partly drawn) | -6% | . | . | . | . | . | . | . | .
CN1[C@@H]2CC[C@H]1CC(O[C@@H](c1ccccc1)c1ccc(Cl)cc1)C2 (stereo partly drawn) | 54% | . | . | . | . | . | . | . | .
CCC1C(c2cc(OC)c(OC)c(OC)c2)c2cc3c(cc2OC1N1CCCC1)OCO3 (stereo not drawn) | ? | -5% | ? | -9% | 10µM* | ? | -17% | ? | -13%
CCCN1CCN(Cc2cc(C(C)=O)ccc2OC)CC1 | 10% | . | . | . | . | . | . | . | .
